From PubChem
Sampled rows, rich in hits. Any-hit rate of the full collection: about 3.2%.
Ub-GFP proteasome: proteasome inhibitors stabilizing ubiquitin-GFP reporter. Ubiquitin-GFP reporter cells, proteasome inhibition, GFP fluorescence; response scale: untreated = 0%, 10 µM MG-132 = 100%. 67,000 tested, under 10 active. Potency, µM (series often up to 45.9 µM), actives largely listed as activators; active = well fitted activation curve with a large enough effect, not every such curve was filed as active; inconclusive = small, poorly fitted or top-dose-only effect, or another doubt; inactive = no such curve, though single readings can be large or run the other way
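Proteasome block read as GFP accumulation: ubiquitin(G76V)-GFP U2OS cells exposed to compound (2.9 nM–46 uM) for 4 hr at 37 C. Normalization used untreated cells as 0% and 10 uM MG-132 as 100%; concentration-response curves fitted.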
Epigenetic mod: epigenetic modulators derepressing GFP locus in mouse cells. mouse C127i GFP locus derepression, cytometry, 30 h. Potency, µM (doses to about 46.1 µM). 68,000 compounds, 0.09% hits. AID 597
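Murine C127i mammary cells carrying a silenced, stably integrated CMV-driven GFP reporter were treated with compound for 30 hours at 37 C. After PBS washes, GFP-positive cells were counted by laser-scanning microplate cytometry.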
HBB splicing: modulators of hemoglobin beta chain splicing; 65,000 compounds, 0.06% hits; HBB splicing reporter cell assay, activation; EGFP reporter with mutant IVS2-654 intron; response scale: normalised to 500 nM splice-correcting PNA; Potency, µM (top dose mostly 46.1 µM), most hits filed as activators
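HeLa cells stably expressing EGFP interrupted by mutant beta-globin intron 2 (IVS2-654), 500/well in 2% FCS. Treated with compound for 2 days at 37C. Splicing correction scored as total well GFP intensity (488 nm excitation, 500-520 nm emission); 500 nM antisense PNA served as control.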
DNA Pol III inh: DNA polymerase III holoenzyme inhibition. Potency, µM (doses to about 57.1 µM). AID 603. 71,000 compounds, 0.25% hits. reconstituted DNA polymerase III holoenzyme replication, biochemical
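Reconstituted *E. coli* holoenzyme (0.35 nM Pol III, 1 nM beta, 154 nM SSB, 2 nM primase) was preincubated with compound for 15 min at RT. Synthesis on 1.4 nM ssM13Gori ran 35 min, then was stopped with PicoGreen/EDTA and read as dsDNA fluorescence.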
15-hLO inh: blocks human 15-lipoxygenase activity | purified 15hLO-1, xylenol orange hydroperoxide absorbance | Potency, µM (series often up to 57.1 µM), actives largely listed as inhibitors | 74,000 compounds, 1.4% hits | AID 887; also: nearly all actives have a fitted effect of over 55% in size
Target sequence (P16050 whole entry, looked up): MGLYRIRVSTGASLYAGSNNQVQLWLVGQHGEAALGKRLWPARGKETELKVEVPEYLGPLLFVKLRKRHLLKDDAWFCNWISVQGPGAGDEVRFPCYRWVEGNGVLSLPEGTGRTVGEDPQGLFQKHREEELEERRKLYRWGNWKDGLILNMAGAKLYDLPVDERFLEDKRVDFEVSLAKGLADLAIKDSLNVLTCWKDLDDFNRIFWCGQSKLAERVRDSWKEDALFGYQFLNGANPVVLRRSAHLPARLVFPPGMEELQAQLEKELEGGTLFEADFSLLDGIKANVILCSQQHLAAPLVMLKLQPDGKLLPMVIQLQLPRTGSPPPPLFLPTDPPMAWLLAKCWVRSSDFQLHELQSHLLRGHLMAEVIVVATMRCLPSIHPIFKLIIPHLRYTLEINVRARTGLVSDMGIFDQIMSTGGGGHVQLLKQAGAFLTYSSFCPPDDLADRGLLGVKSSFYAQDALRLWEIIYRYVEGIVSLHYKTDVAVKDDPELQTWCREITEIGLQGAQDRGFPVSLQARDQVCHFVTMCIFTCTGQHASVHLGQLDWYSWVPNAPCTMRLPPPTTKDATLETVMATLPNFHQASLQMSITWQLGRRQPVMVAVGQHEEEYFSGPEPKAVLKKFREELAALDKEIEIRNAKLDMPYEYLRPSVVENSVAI
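Purified human 15hLO-1 (40 nM final) in 25 mM Hepes pH 7.5, 0.01% Triton X-100 was preincubated with compound 15 min at room temperature, then reacted 6 min with 50 uM arachidonic acid; hydroperoxide detected by Fe-XO, 573/405 nm absorbance ratio.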
Tau filament bind: tau filament binding; P10636; recombinant tau filaments, thioflavin S fluorescence, 15 h; filaments grown with octadecylsulfate alongside compound; Potency, µM (highest dose often 57.1 µM); 71,000 compounds, 2% hits;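 also: actives lower thioflavin S fluorescence by blocking filaments or displacing dye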
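Quantitative HTS: thioflavine S signal from ODS-induced tau filaments, excited at 450 nm, emission 510 nm. Conditions: 1 uM tau, 30 uM ODS, 15 h at 37 C, pH 7.4.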
Each line names hits and unclear results; the compound was inactive in the other large screens; ! = repeats disagree. Unless noted, calls follow the shape of the dose curve; as a rule, active = well fitted curve in the direction sought with a large enough effect; inconclusive = small, poorly fitted or top-dose-only effect, or another doubt; inactive = no such curve, though single readings can be large; an effect the other way counts as inactive or inconclusive.

Cc1cc(C)n(CC(=O)N2c3ccccc3Sc3ccccc32)n1	none (no result: Ub-GFP proteasome, HBB splicing, DNA Pol III inh, 15-hLO inh, Tau filament bind)
CCOC(=O)c1c(C)oc2c1c1c(c3ccccc32)OCN(Cc2cccnc2)C1	15-hLO inh 2µM
CCOC(=O)COc1ccc(C(=O)c2ccccc2)c(O)c1	none
N#CC1=C(C2CC2)CC(c2ccccc2)C(C#N)=C1N (stereo unspecified)	15-hLO inh inconclusive
Cc1cc(Nc2ccccc2N2CCOCC2)n2ncnc2n1	Tau filament bind 20µM
CCC(C)(C)OC	none (no result: Ub-GFP proteasome, Epigenetic mod)
COc1cccc(OC)c1OCCNC[C@@H]1CSc2ccccc2O1	none
O=C(O)/C=C/C(=O)O	none (no result: Ub-GFP proteasome, Epigenetic mod)
Cc1ccc(O)c(N=Nc2ccccc2)n1	15-hLO inh 13µM, Tau filament bind inconclusive
CN=C(NC#N)Nc1ccc(C2=NNC(=O)C[C@@H]2C)cc1	15-hLO inh inconclusive, Tau filament bind 40µM!
O=C1NC(c2cccs2)Nc2sc3c(c21)CCCC3 (stereo unspecified)	DNA Pol III inh inconclusive, 15-hLO inh 25µM, Tau filament bind 2.5µM
N#Cc1sc2nc3c(c(-c4ccco4)c2c1N)CCCC3	Tau filament bind 3.2µM
CC(C)(C)N1C(=O)[C@H]2[C@H]3[C@H](O)[C@H](O)C/C(=N/OC[C@@H](O)COCc4ccco4)[C@@H]3CC[C@@H]2C1=O	none (no result: Ub-GFP proteasome, Epigenetic mod, DNA Pol III inh, Tau filament bind)
O=C(Nc1cccc(F)c1)N1CCCC2(CCN(C(=O)c3ccco3)CC2)C1	15-hLO inh 0.32µM
Cc1cccc(-n2cnc3c(c2=O)c2nc4ccccc4nc2n3Cc2ccco2)c1	Tau filament bind 13µM
Cc1ccc2oc3c(c(=O)c2c1)C(c1cccc(O)c1)N(c1ccccn1)C3=O (stereo unspecified)	Tau filament bind 13µM
CN(C)c1nc(-c2cccnc2)nc2ccccc12	none
O=C(NCCN1CCCC1)c1ccc(Cc2nc3ccccc3[nH]2)cc1	none (no result: Ub-GFP proteasome, Epigenetic mod, HBB splicing, DNA Pol III inh, Tau filament bind)
O=C1c2ccccc2C(=O)N1Cc1ccc2c(c1)OCO2	none
COc1ccc(Cn2c3nc4ccccc4nc3c3c(=O)n(Cc4ccco4)cnc32)cc1	15-hLO inh inconclusive, Tau filament bind 16µM
CC(=O)c1cccc(NC(=O)c2ccc(N(C)S(C)(=O)=O)cc2)c1	none
CC(=O)C1=C(O)C=C(c2ccco2)CC1c1ccco1 (stereo unspecified)	15-hLO inh inconclusive, Tau filament bind 20µM
CCN1CCN(c2nc(SC)nc3sc4c(c23)CC(C)(C)OC4)CC1	none
c1ccc2c(NC3CC3)nc(-c3ccoc3)nc2c1	15-hLO inh inconclusive, Tau filament bind inconclusive
O=C(Nc1ccc(F)cc1F)c1cc(-c2ccco2)on1	Tau filament bind 20µM
CCc1ccc(C2C(C#N)=C(N)SC(N)=C2C#N)cc1	15-hLO inh 0.63µM
CC1=CC(=C2C(=O)c3ccccc3C2=O)C=C(C)N1Cc1ccco1	Tau filament bind 32µM
COc1ccc(OC)c(NS(=O)(=O)Cc2ccccc2)c1	Tau filament bind 16µM
Cc1ccc(NCc2nc3ccccc3n2C)cc1	15-hLO inh 16µM
CCCCCCCC/C=C\CCCCCCCC(=O)NCc1ccc(O)c(OC)c1	Tau filament bind 40µM (no result: HBB splicing)
CCOC(=O)C1=C(N)n2c(s/c(=C\c3ccco3)c2=O)=C(C(=O)OCC)C1c1ccco1 (stereo unspecified)	Tau filament bind 16µM
CC(C)=CCC/C(C)=C/CO/N=C1/C[C@@H](O)[C@@H](O)[C@@H]2[C@H]3C(=O)N(c4ccc(F)cc4F)C(=O)[C@@H]3CC[C@H]12	none (no result: Ub-GFP proteasome, Epigenetic mod, DNA Pol III inh, Tau filament bind)
O=S(=O)(c1cccc2nsnc12)N1CCc2ccccc2C1	Tau filament bind 20µM (no result: Ub-GFP proteasome)
CN(C)CCCN1c2ccccc2Sc2ccc3ccccc3c21	Tau filament bind 2.5µM
COc1ccc([C@@H](Nc2ccccn2)c2cc(C(C)(C)C)cc(C(C)(C)C)c2O)cc1	none
O=c1c(-c2ccc(Cl)cc2)nc2cnc(N3CCNCC3)nc2n1Cc1cccs1	DNA Pol III inh 25µM, 15-hLO inh inconclusive, Tau filament bind 3.2µM
CCCCCCCCCCCCC1CO1 (stereo unspecified)	none (no result: Ub-GFP proteasome, Epigenetic mod)
Cc1noc(C)c1-c1cc(NC2CCNCC2)ncn1	15-hLO inh 16µM
Cn1cc(C2=C(c3cn(CCCSC(=N)N)c4ccccc34)C(=O)NC2=O)c2ccccc21	15-hLO inh 20µM (no result: Ub-GFP proteasome, Epigenetic mod, DNA Pol III inh, Tau filament bind)
CCOC(=O)COc1cccc2c(=O)n(CC(=O)NCc3ccc4c(c3)OCO4)ccc12	none (no result: Epigenetic mod)
Cc1ccc2[nH]c(=O)c(CN(Cc3ccc4c(c3)OCO4)Cc3nnnn3Cc3ccco3)cc2c1	15-hLO inh inconclusive (no result: HBB splicing)
CN1[C@H]2CC(OC(=O)[C@H](CO)c3ccccc3)C[C@H]1[C@H]1O[C@H]12 (stereo partly specified)	none (no result: Ub-GFP proteasome, Epigenetic mod)
Oc1c(Cl)cc(Cl)c2c1NCCC2	15-hLO inh 1.6µM, Tau filament bind inconclusive
CN(C)CCNC(=O)c1ccc(Cc2nc3ccccc3[nH]2)cc1	none (no result: Ub-GFP proteasome, Epigenetic mod, HBB splicing, DNA Pol III inh, Tau filament bind)
COC(=O)[C@H](N)Cc1ccc(Cl)cc1	none
CCOC(=O)c1c(C)oc2c1c(C(c1cccnc1)N1CCN(C)CC1)c(O)c1ccccc12 (stereo unspecified)	Epigenetic mod inconclusive
CCn1cc(SCC(N)=O)c2ccccc21	none (no result: Epigenetic mod)
C[C@@H]1C[C@@H]2[C@H]3CCC4=CC(=O)C=C[C@]4(C)[C@]3(Cl)[C@@H](O)C[C@@]2(C)[C@@]1(O)C(=O)CO	none
COc1ccc(CCNC(=O)CC2Nc3ccccc3NC2=O)cc1 (stereo unspecified)	Tau filament bind 13µM
CN(C)CCCN1c2ccccc2Sc2ccc(Cl)cc21	Tau filament bind 5µM
